# Screening results: PubChem BioAssay, several laboratories
# Shn3 inh set2 = reduces Shn3 3'UTR luciferase signal in osteoblasts; Clone20 osteoblast Shn3 3'UTR firefly luciferase, 24 h; inhibition, % at 12.5 µM; 0.52% of 360,000 active; AID 588674;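 active means mean inhibition of at least 75% with every replicate also reaching 75%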
# Peg3 promoter = inhibitors of Peg3 promoter; HeLa PEG-Prom luciferase reporter, luminescence, overnight; inhibition, % at 20 µM; 1.7% of 360,000 active; AID 588405;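 active means inhibition of at least 50% at 20 µM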
# HIF-2a inh = inhibitors of HIF-2a | inhibition, % at 18.8 µM | AID 624352 | 0.72% of 360,000 active | 786-0 RCC cells HIF-2a reporter, luciferase luminescence, overnight;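 active means inhibition of the luminescence signal of 40% or more relative to plate controls, in a single-dose primary screen at 18.75 µM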
# TRPM1 prom inh = inhibitors of MITF-driven TRPM1 promoter in melanoma cells; SK-MEL-5 TRPM1 promoter luciferase, 24 h; inhibition, % at 12.5 µM; 0.83% of 330,000 active;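 active means mean inhibition across replicates of 60% or more, whatever share of single replicates reaches that level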
# CF NFkB block = inhibitors of cystic fibrosis induced NF-kB; KKLEB NF-kB-GFP reporter, PAF-induced, GFP fluorescence overnight; inhibition, % at 5 µM; 0.86% of 360,000 active; AID 588850;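 active means at least 50% inhibition at 5 µM, scaled per plate between neutral and stimulator controls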;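 further: PAF is a Pseudomonas aeruginosa culture filtrate used as stimulus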
# KKLEB tox = CF airway cell cytotoxicity counter-screen; activity change (cytotoxicity), % at 5 µM; KKLEB CF airway cells viability, ATPlite luminescence, overnight; hits give low values; cells stimulated with P. aeruginosa culture filtrate; AID 602141; 0.36% of 360,000 active;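 active means corrected activity change at or below -50% at 5 µM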
# Mdm2-MdmX confirm = Mdm2/MdmX (human) interaction inhibition, confirmed | shares compounds with HIF-2a inh | SaOS-2 split-luciferase Mdm2/MdmX complementation, luminescence | inhibition, % at 8 µM | 99% of 740 active | AID 504601;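 active means mean inhibition of the luminescence signal across two replicates at or above 26 percent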
# HIF-2a conf = HIF-2a inhibition, single concentration confirmation; shares compounds with HIF-2a inh; 56% of 1,800 active; 786-0 RCC cells, HIF-2a luciferase reporter luminescence, overnight; inhibition, % at 18.8 µM;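 active means mean inhibition across four replicates of at least 40 percent at the single tested concentration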
# HIF-1a counter = counter-screen for HIF-2a inhibitors: HIF-1a inhibition in MiaPaCa-2 cells; shares compounds with HIF-2a inh; MiaPaCa-2 HIF-1a luciferase reporter, desferoxamine, overnight; inhibition, % at 18.8 µM; 72% of 1,800 active;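 active means mean inhibition of the reporter signal across four replicates at the single tested dose of 50% or more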
# A number is an active result; i = inactive; nt = not tested or not shown. An excerpt weighted towards active compounds, which were near 2.7% of everything screened.
SMILES,Shn3 inh set2,Peg3 promoter,HIF-2a inh,TRPM1 prom inh,CF NFkB block,KKLEB tox,HIF-2a conf,HIF-1a counter,others
CN(C)C=Nc1ncc2c3ccccc3n(CCN(C)C)c2c1C#N,i,i,i,i,i,i,nt,nt,
O=C(/C=C\Nc1ccccn1)c1ccc(Cl)cc1,i,i,46,i,i,i,i,i,
CC(=O)n1cc(N(C(=O)CCl)c2ccc(Cl)cc2)c2ccccc21,i,108,83,nt,98,-94,98,108,
Cn1nnnc1N=N/C(=N/Nc1ccccc1)c1ccccc1,i,52,i,i,i,i,nt,nt,Mdm2-MdmX confirm=91
COc1ccc2[nH]c(C(=O)N/N=C/c3ccccc3OC)cc2c1,i,i,i,i,i,i,nt,nt,
CC1(C(=O)NCC(F)(F)F)CCN1C(=O)Cc1ccc(-c2ccccc2)cc1 (stereo unspecified),i,i,i,nt,i,i,nt,nt,
CSc1ccc(/C=N/Nc2cccc(C(=O)O)c2)cc1,i,68.0,71.5,79.2,i,i,85.3,i,
COc1cc(CNCCO)cc(Br)c1OCc1ccccc1Cl,i,i,i,i,i,i,nt,nt,
COc1ccc(-c2cnc3c(NC(C)=O)cc(-c4ccc(C(=O)N5CCOCC5)cc4)cn23)cc1OC,i,i,41.4,nt,i,i,i,i,
COc1ccc(/C=C2\SC(=O)N(CCCC(=O)Nc3ccc(C(=O)O)cc3)C2=O)cc1,i,i,85,nt,i,i,97,91,
COc1ccc(CCNC(=O)c2cc3c(=O)n4cccc(C)c4nc3n(Cc3ccco3)c2=N)cc1OC,i,i,60,i,i,i,i,i,Mdm2-MdmX confirm=i
CC(C)=NNc1cnnc2ccc([N+](=O)[O-])cc12,i,i,i,nt,i,i,nt,nt,
COc1ccccc1C(=O)NCCNc1nc2cc(C)cc(C)c2cc1C#N,i,i,i,i,i,i,nt,nt,
COc1ccc2cc(CN(C)C(=O)CN3C(=O)NC4(CCCC4)C3=O)ccc2c1,i,i,i,nt,i,i,nt,nt,
Cc1nn(-c2ccccc2)c(Cl)c1/C=N/Nc1ccc(Cl)c(C(=O)O)c1,i,i,61.1,i,i,i,55.7,i,
Cc1cc(Br)cn2c(CC(C)(C)C)c(C3CCCCC3)nc12,i,i,i,nt,i,i,nt,nt,
COc1ccc(CNC[C@@H](CCCCN(C)Cc2ccc(OC)cc2)N2C[C@H](c3ccccc3)N(CCc3ccc(Cl)c(Cl)c3)C(=O)C2=O)cc1,95,98,97,96,62,-95,nt,nt,Mdm2-MdmX confirm=103
COc1ccc(OCCOC(=O)CNC(=O)c2ccc(F)cc2)cc1,i,i,i,nt,i,i,nt,nt,
Nc1ccc(-c2ncc(-c3ccccc3)o2)cc1,i,i,78,i,i,i,92,62,
CC(C)(C)c1ccc(C(=O)Nc2ccc(CC(=O)O)cc2)o1,i,i,82.7,73.3,i,i,95.9,78.8,
Cc1ccc2c(c1)C1(SC(C)C(=O)N1c1ccc(Cl)cc1)C(=O)N2 (stereo unspecified),i,i,i,nt,i,i,nt,nt,
O=C(Nc1ccccc1[N+](=O)[O-])OCC=Cc1ccccc1,i,i,i,nt,i,i,nt,nt,
c1c2c(cc3sc(N4CCOCC4)nc13)OCCO2,i,i,55,i,i,i,63,i,
CC(C)C[C@H](NC(=O)OC(C)(C)C)c1nnc(SCc2ccccc2)o1,i,i,i,i,i,i,nt,nt,
O=C(NCc1ccccc1)C(=O)Nc1cccc(C(=O)O)c1,i,i,58,63,i,i,71,i,
SMILES,Shn3 inh set2,Peg3 promoter,HIF-2a inh,TRPM1 prom inh,CF NFkB block,KKLEB tox,HIF-2a conf,HIF-1a counter,others
Nc1ccc(-c2nnn(CC(=O)N3CCCCC3)n2)cc1,i,i,48.6,i,i,i,47.8,i,
O=C(CSc1nnc(-c2ccc(Br)cc2)o1)Nc1cccc(C(=O)O)c1,i,i,63.0,88.3,i,i,63.4,i,
CC(C)=CCC/C(C)=C/CNC(=O)C[C@H]1C[C@H](C(=O)N2CCOCC2)[C@@]2(CCC3CCCC3)c3[nH]c4cc(CCC(=O)N(C)C)ccc4c3CCN2C1=O,i,i,79.6,i,i,i,i,105.7,
CC(=O)Nc1ccc(NC(=O)c2cccc(C(=O)OC(C)C)n2)cc1,i,i,i,i,i,i,nt,nt,
COc1ccc(Cc2c(-c3ccccc3)nc3ccc(Br)cn23)c(C)c1,i,i,i,nt,i,i,nt,nt,
[O-][n+]1cc(Cl)cc(Cl)c1,i,i,i,nt,i,i,nt,nt,
CCOC(=O)Cc1csc(NC(=S)NC(=O)c2ccc(C)cc2)n1,i,i,96,i,i,i,99,97,
CC1CCN(S(=O)(=O)c2ccc(NC(=O)Cn3nnc(-c4ccccc4)n3)cc2)CC1,i,i,i,i,i,i,nt,nt,
O=C(Nc1cccc(Cl)c1)Nc1nnc(-c2ccncc2)s1,i,i,i,i,72.8,-57.7,nt,nt,Mdm2-MdmX confirm=102.0
CCS(=O)(=O)CCSc1nc2ccccc2o1,i,i,i,i,i,i,nt,nt,
O=C(N/N=C/c1c(O)ccc2ccccc12)c1ccc(Br)o1,i,i,i,i,i,i,nt,nt,Mdm2-MdmX confirm=90.2
CCOC(=O)CC1(C)Oc2ccccc2N1S(=O)(=O)c1ccc(C)cc1 (stereo unspecified),nt,nt,i,nt,nt,nt,nt,nt,
COC(=O)c1cn(C(=O)OC)c2ccccc12,i,i,i,i,i,i,nt,nt,
NC(COCc1ccccc1)c1csc(Nc2nccc(C(F)(F)F)n2)n1 (stereo unspecified),i,i,i,nt,i,i,nt,nt,
Cc1ccc(F)c(S(=O)(=O)NC(=O)C2(C)CCN2C(=O)CCC2CCCC2)c1 (stereo unspecified),i,i,i,nt,i,i,nt,nt,
CCCCCCCCN1C(=O)[C@H](CC(=O)NCc2ccc(OC)c(OC)c2)C[C@@]2(C(=O)OC)CCCCC=C12,nt,nt,i,nt,nt,nt,nt,nt,
CCCCNC(=O)c1nc(-c2cccs2)oc1-c1ccc(Cl)cc1,nt,nt,i,nt,nt,nt,nt,nt,
NC(=O)c1[nH]cnc1N=NN(CCO)Cc1ccccc1,i,i,i,nt,i,i,nt,nt,
